The text below walks through data of ChEMBL document CHEMBL3433997, “St. Jude Leishmania screening dataset” (2016).

By inhibition is commonly meant the change of the read-out against control, counted positive when it falls.

Structures are written as SMILES.

This test concerns the target Glucose transporter (Leishmania mexicana) (UniProt O61059). Kind of test: ST_JUDE_LEISH: Cytotoxicity at 2uM final concentration against transgenic Leishmania Mexicana promastigotes LmGT2 that are glucose transport deficient and complemented with the L. Mexicana glucose transporter 2. Activity is measured by DNA content using SYBR green in vitro. Type of test: functional.
`COc1ccc(C=NNc2nc3ccccc3[nH]2)cc1O`: the inhibition worked out at 1.86%. On to `COC(=O)c1ccc2nc(-c3ccc(C(=O)NCc4ccc(Cl)c(Cl)c4)cc3)[nH]c2c1`, for which the inhibition worked out at 3.51%. For the molecule `O=C(CCCCCNC(=O)c1ccc(O)c(-c2ccc(Cl)c(Cl)c2)c1)NC1CCCc2ccccc21` (stereo not given), the inhibition is 2.15%.

Regarding `CC(=O)Nc1cccc(C(=O)Nc2ccc(-c3ccc(-c4nc5cccc(C)c5[nH]4)s3)cc2)c1`, the inhibition worked out at 0.04%. Next, `O=C(Nc1cccc(-c2cccc(-c3nc4ccccc4[nH]3)c2)c1)c1csnn1`: 1.92%; `O=c1cc(NCCCNCc2cccc(Oc3ccccc3)c2)[nH]c2ccccc12`: 3.25%.

For the molecule `CCCCc1ccc(NC(=O)Nc2ccc3c(c2)CCNCC3)cc1`, the inhibition worked out at 1.65%. With `CC(C)OCCCNC(=O)c1nc(-c2cccc(C(F)(F)F)c2)sc1C(C)C`, the inhibition stood at 4.46%. For `CCc1cc2c3c(N)nc(N)nc3ccc2n1C(C)(C)C`, the inhibition worked out at 78.4%. `O=C(/C=C/c1ccc(Cl)c(Cl)c1)NCCCCCN1CCC(CCNC(=O)Cc2ccc(Cl)cc2)CC1`: the inhibition was 4.06%.

Turning to `COc1ccc(-c2cccc(NC(=O)c3ccc(Cl)cc3)c2)cc1CN1CCC(O)CC1`, the inhibition stood at 1.8%. As for `O=C(c1cccc(-c2noc(C(F)(F)F)n2)c1)N1CCN(C(=O)c2ccc3cc[nH]c3c2)CC1`, the inhibition was -1.68%. With `COc1ccc(CNc2ccnc3cc(OC)ccc23)cc1` the figure was 3.66%; with `Cc1cc(Nc2nc(Nc3cccc(Cl)c3)nc3ccccc23)n[nH]1`, 9.22%; with `NCc1cccc(-c2cccc(CNC3CCN(Cc4ccccc4)CC3)c2)c1`, -0.37%. With `COc1ccc(OC)c(-c2ccc(=O)n(CC(=O)Nc3cccc4ccccc34)n2)c1` the figure was 6.44%; with `COC(=O)c1cccc(CNCc2cccc(-c3ccc(-c4nc5ccccc5[nH]4)cc3)c2)c1`, 2.19%; with `COc1ccc2c(NN=Cc3ccccc3F)ccnc2c1`, 2.7%. For the molecule `Cc1cccc2nc(-c3cccc(-c4cccc(NC(=O)c5ccoc5)c4)c3)[nH]c12`, the inhibition was determined as 0.26%. Regarding `CS(=O)(=O)NCCCNCc1cccc(-c2ccc(-c3nc4cc(C(F)(F)F)ccc4[nH]3)cc2)c1`, the inhibition came out at 0.95%.

With `Cc1ccc2nc(C)cc(Nc3ccccc3O)c2c1`, the inhibition was -1.03%.

For `Cn1nc(C(=O)N2CCC(c3[nH]ncc3Cc3ccccc3)CC2)c2ccccc2c1=O`, the inhibition turned out to be 2.12%.

As to `COc1ccc(NC(=O)Nc2ccc(-c3cccc(-c4nc5cccc(C)c5[nH]4)c3)cc2)cc1`, the inhibition is -0.2%.

In the case of `CCCc1cc(Cc2cnc(N)nc2N)ccc1OCCCCCC(=O)O`, the inhibition came out at 1.32%.

For the molecule `CS(=O)(=O)NCCCNCc1cccc(-c2cccc(-c3nc4cc(F)ccc4[nH]3)c2)c1`, the inhibition is -0.27%. Next, `COc1ccc(C2CC(c3ccccc3)=NN2C(=O)c2ccc(Br)o2)cc1` (stereo not given): 0.09%; `O=C(NCC(CCCN1CCC(c2c[nH]c3ccccc23)CC1)c1ccccc1)Nc1ccc(Cl)c(Cl)c1` (stereo not given): 2.69%; `Cc1cc(OCCCN2CCCCC2)ccc1NC(=O)COc1ccc(Cl)cc1C(=O)c1cc(C#N)cc(C(F)(F)F)c1`: 0.43%.

With `Cc1[nH]c(C)c(-c2ccc(Oc3ccc(O)cc3)cc2)c(=O)c1Cl`, the inhibition is -5.02%. Next, `CN(C(=O)C(C)(C)Oc1ccc(Cl)cc1)C1CCN(CCCCCNC(=O)/C=C/c2ccc(Cl)c(Cl)c2)CC1`: 0.52%. Next, `CC(C)CNCc1cccc(-c2cccc(CNc3ccc4ncccc4c3)c2)c1`: 2.08%; `CCS(=O)(=O)c1ccc(/C(=N/OC)c2ccc[nH]2)cc1`: 0.42%. Take `CC(C)c1cc(Oc2c(I)cc(CCNCc3ccccc3)cc2I)ccc1O`: the inhibition is 0.47%. With `CC(C)c1ccc(C(NC(=O)C2CCCCC2)c2ccc3cccnc3c2O)cc1` (stereo not given) the figure was -1%; with `O=C(Nc1cccc(-c2ccc(-c3nc4cc(C(F)(F)F)ccc4[nH]3)cc2)c1)Nc1ccc(Cl)c(Cl)c1`, 1.65%; with `CCCNCc1ccc(-c2ccc(CN(C(=O)c3nn(-c4ccccc4)nc3C)C(C)CN(C)C)cc2)nc1` (stereo not given), 6.31%. Consider `O=C1COc2ccccc2N1C/C=C(\CN1CCC(c2ccccc2)CC1)c1cc(Cl)cc(Cl)c1`, for which the inhibition worked out at 1.69%. Next, `Cc1nc(N)nc(N)c1CCCOc1ccc(Br)cc1`: -1.62%; `CCNc1cc(C(=O)N[C@@H](Cc2ccccc2)[C@H](O)CNCCC(C)(C)C)c(F)c(N2CCCCS2(=O)=O)c1`: 0.33%; `COc1ccc(CCNCCCCCCNCCc2ccc(OC)c(OC)c2Cl)c(Cl)c1OC`: 0.35%.
